# Compounds with a hit are over-represented: about 18% of the library has one in this group of screens.
# HepG2 tox: kills HepG2 cells in TGF-b inhibitor counter-screen; HepG2 CAGA-GFP viability, ATP luminescence, 18 h; Potency, µM (titrated, usually from 46.1 µM), for the others: at the highest dose activity change, negative = cytotoxicity, usual class: cytotoxic; actives 0.76% (n = 410,000); also: potency is read from the fitted curve at half-maximal effect
#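 CellTiter-Glo luminescence gave cytotoxicity after 18 hours at 37 degrees C. The cells were HepG2 CAGA-GFP in 1% FBS DMEM, stimulated with 500 pg/mL TGF-beta after compound addition. %Activity was normalised to no-cell wells (complete cell-killing) and DMSO (no toxicity), and curves were fitted and classified.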
# DT40 TDP1 CPT: DT40-hTDP1 cell growth loss with CPT; chicken DT40 Tdp1-/-;hTDP1 cells + 20 nM CPT, ATP luminescence, 48 h; Potency, µM (top dose mostly 46.2 µM), for inactives: at the highest dose activity change, negative = growth inhibition, usual class: inhibitors; actives 12% (n = 420,000); also: potency is read from the fitted curve at half-maximal effect; % is scaled to controls: 0 for no effect and ±100 for the full control effect; nearly all actives have a fitted effect of over 55% in size
#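 Cell growth measured by CellTiter-Glo luminescence after a minimum 48 h, 37 C compound exposure with 20 nM CPT in Tdp1-knockout DT40 cells stably expressing hTDP1, seeded 400/well; qHTS titration format.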
# DT40 TDP1 no CPT: qHTS for Inhibitors of human tyrosyl-DNA phosphodiesterase 1 (TDP1): qHTS in cells in absence of CPT; Potency, µM (top dose mostly 46.2 µM), without a hit: top-dose activity change, negative = growth inhibition, usual class: inhibitors; actives 15% (n = 420,000); AID 686978, 2013; DT40 Tdp1-/- hTDP1 cells, no CPT, ATP luminescence, 48 h; also: potency is read from the fitted curve at half-maximal effect; % is scaled to controls: 0 for no effect and ±100 for the full control effect; nearly all actives have a fitted effect of over 55% in size
#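 Compound effects on proliferation are scored in DT40 Tdp1-/-;hTDP1 cells in the absence of CPT. ATP levels (CellTiter-Glo luminescence) are recorded after a ≥48 hr, 37 °C incubation.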
# TGFb SMAD3 inh: inhibitors of TGF-b signaling. actives 1.2% (n = 410,000). Potency, µM (doses to about 46.1 µM), without a hit: top-dose activity, negative = inhibition, usual class: inhibitors. HepG2 CAGA-GFP TGF-b/SMAD3 reporter, GFP fluorescence, 18 h; TGF-beta stimulated, 500 pg/mL final; also: potency is read from the fitted curve at half-maximal effect; % is scaled to controls: 0 for no effect and ±100 for the full control effect; nearly all actives have a fitted effect of over 65% in size
#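 First, reporter cells (HEPG2 CAGA-GFP) rested 2 h at 37 degrees C. Next, compounds were pinned in and TGF-beta added to 500 pg/mL final. After 18 h, GFP was imaged per cell and summed per well.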
# TDP1 block: TDP1 (human) enzyme inhibition | actives 0.28% (n = 350,000) | Q9NUW8 | Potency, µM (highest dose often 130 µM), for the others: at the highest dose activity change, negative = inhibition, usual class: inhibitors | recombinant TDP1, AlphaScreen DNA substrate cleavage | AID 485290; also: potency is read from the fitted curve at half-maximal effect; % is scaled to controls: 0 for no effect and ±100 for the full control effect; nearly all actives have a fitted effect of over 40% in size
# Target sequence (Q9NUW8 whole entry, looked up): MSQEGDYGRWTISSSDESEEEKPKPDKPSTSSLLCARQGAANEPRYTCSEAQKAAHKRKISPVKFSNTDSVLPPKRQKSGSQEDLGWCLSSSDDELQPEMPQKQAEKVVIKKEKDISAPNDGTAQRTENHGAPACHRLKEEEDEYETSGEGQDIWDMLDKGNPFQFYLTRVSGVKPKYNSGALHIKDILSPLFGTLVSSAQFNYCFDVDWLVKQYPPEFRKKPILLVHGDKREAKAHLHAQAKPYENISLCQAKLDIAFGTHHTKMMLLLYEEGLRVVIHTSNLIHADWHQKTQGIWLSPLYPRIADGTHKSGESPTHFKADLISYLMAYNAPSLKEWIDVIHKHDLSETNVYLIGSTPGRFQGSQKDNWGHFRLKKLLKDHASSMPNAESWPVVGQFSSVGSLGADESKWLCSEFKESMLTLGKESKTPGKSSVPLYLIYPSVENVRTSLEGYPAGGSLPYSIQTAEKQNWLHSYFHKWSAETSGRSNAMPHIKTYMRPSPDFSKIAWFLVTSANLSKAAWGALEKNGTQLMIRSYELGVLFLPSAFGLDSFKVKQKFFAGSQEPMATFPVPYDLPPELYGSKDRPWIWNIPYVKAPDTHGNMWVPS
#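 Here, a 5' biotin and 3' phosphotyrosine-FITC DNA oligonucleotide reports Tdp1 activity: intact substrate bridges AlphaScreen beads, while cleavage leaves a 3' phosphate and drops signal. All incubations at room temperature.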
# IL-1B inflam inh: inflammasome signaling inhibition, IL-1 beta readout | actives 4.7% (n = 360,000) | activity change, % at 57.5 µM | THP-1 LPS/ATP IL-1B secretion, AlphaLISA, 16 h; hits give low values; in the data active = activity change below about -50%; inconclusive = mostly about -30% to -49%; also: % is scaled to controls: 0 for no effect and ±100 for the full control effect
#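 THP-1 cells pretreated 1 hr with compounds (up to 57.5 uM final), then stimulated with LPS (250 ng/mL final) plus ATP (1.25 mM final); secreted IL-1B measured by AlphaLISA after 16 hr, decreased signal indicating inhibition.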
# An asterisk follows results filed as active; i = inactive; ? = inconclusive; · = no result given; [ ] = dose if it differs, or a comment. Unless noted, calls follow the shape of the dose curve; as a rule, active = well fitted curve in the direction sought with a large enough effect; inconclusive = small, poorly fitted or top-dose-only effect, or another doubt; inactive = no such curve, though single readings can be large; an effect the other way counts as inactive or inconclusive.
SMILES,HepG2 tox,DT40 TDP1 CPT,DT40 TDP1 no CPT,TGFb SMAD3 inh,TDP1 block,IL-1B inflam inh
CC(=O)N1CCc2c(sc3c2c(=O)n(CCc2ccccc2)c(=O)n3Cc2ccc(Cl)cc2)C1,-52%,?,?,?,5%,·
O=C(CSc1nc(-c2cccs2)cc(C(F)(F)F)n1)NCCCn1ccnc1,3%,-11%,0%,0%,8%,21
COc1ccc(OC)c(CCNC(=O)C(C)n2nc(C)c3c(C)n(-c4ccc(C)cc4)nc3c2=O)c1 (configuration not stated),-21%,?,18µM*,?,8%,7
O=C(CSc1nnc(-c2ccco2)o1)N1c2ccccc2CCc2ccccc21,-4%,?,23µM*,?,11%,-62*
CN1C(=O)c2cccc3c(S(N)(=O)=O)ccc1c23,-23%,-27%,-3%,-3%,·,-88*
Cc1nc2cc(-c3ccccc3)nn2c(C)c1CCC(=O)N1CCN(c2ccccn2)CC1,·,·,·,·,1%,·
O=C(NCCCl)Nc1ccc(Cl)c([N+](=O)[O-])c1,-8%,?,?,-11%,3%,-21
Cc1cccc(C(=S)N2CCOCC2)n1,6%,14%,2%,-2%,1%,-14
CN(C1=NS(=O)(=O)N=C(N(C)c2ccccc2)O1)c1ccccc1,-8%,?,?,?,·,-102*
CCCCn1nc(C(=O)Nc2ccc(-n3cnnn3)cc2)c2ccccc2c1=O,-6%,?,-19%,23%,0%,-21
CCOc1cccc(C(=O)NC2CCCCC2)c1,-11%,-19%,-11%,0%,7%,0
CCCNC(=O)c1onc(CSc2ccc(F)c(F)c2)c1C(=O)NCCC,-21%,15µM*,?,4%,·,1
CC(=O)N(Cc1cccnc1)c1nc2c(F)cc(F)cc2s1,-20%,?,?,-21%,8%,·
COc1ccc(NC(=O)C2CC(=O)N=C(N)S2)cc1 (configuration not stated),-24%,4%,3%,?,6%,11
CC(C)(C)OC(=O)N1CCC(CC2CC(c3cccc(Br)c3)=NO2)(C(=O)O)CC1 (configuration not stated),-3%,-11%,-2%,2%,·,26
CCOc1ccccc1N1CCN(CC(=O)Nc2ccnn2C2CCCC2)CC1,-8%,13µM*,?,-25%,1%[56.1 µM],4
COc1ccc(N2CCN(C(=O)CSc3nc(-c4ccc(C(C)C)cc4)no3)CC2)cc1,87%,18µM*,12µM*,62%,5%,·
N#Cc1c(Cl)nc2c(c1C#N)CCCC2,-6%,6%,18µM*,3%,·,-4
Cc1cc(=O)[nH]c2nnc(SCC(=O)NC(C)(C)C)n12,-9%,9%,6%,-3%,5%,·
Cc1noc(C)c1-c1ccc(C(=O)Nc2ccc(C(C)C)cc2)c2occc12,-51%,12µM*,10µM*,-4%,·,34
Cc1c(C(=O)NCc2ccccc2)oc2ccc(S(=O)(=O)N3CCC(C)CC3)cc12,-29%,9.2µM*,9.2µM*,-24%,0%,·
COc1ccccc1C(=O)NCC(=O)N=Nc1c(O)n(C(C)C)c2ccccc12,8%,?,18µM*,-19%,2%,-7
Cc1ccc(CNc2nc3cc(-c4ccccc4)sc3c(=O)n2C)c(C)c1,-50%,16µM*,-25%,?,·,7
O=C(Cc1cccc(NC(=O)C2CCCN(C(=O)C3CCCC3)C2)c1)Nc1cccc(C(=O)N2CCCCC2)c1 (configuration not stated),-3%,-11%,-30%,4%,·,0
CCc1c(C)nc(N2CCN(c3ccccc3F)CC2)[nH]c1=O,4%,?,23µM*,4%,·,-3
SMILES,HepG2 tox,DT40 TDP1 CPT,DT40 TDP1 no CPT,TGFb SMAD3 inh,TDP1 block,IL-1B inflam inh
COc1ccccc1C(=O)Nc1cccc(C(=O)OCc2cc(=O)n3nc(C)sc3n2)c1,-2%,2%,-18%,-2%,9%,·
CCOc1ccc(NC(=O)COC(=O)Cc2ccc(S(=O)(=O)N3CCOCC3)s2)cc1,0%,10%,3%,1%,3%,32
COc1ccc(NS(=O)(=O)c2cccc3cccnc23)cc1,-16%,-21%,-17%,-18%,5%,-29
COc1ccc(Cl)cc1NC(=O)CSc1nnc(-c2ccco2)o1,0%,1%,2%,2%,2%,i
CCC[N+](C)(C)c1ccc(/C=C/c2ccnc3ccccc23)cc1,-50%,0.025µM*,0.18µM*,2µM*,·,·
Cc1cc(C)nc(SC2CC(=O)N(c3ccc(Cl)cc3)C2=O)n1 (configuration not stated),-6%,?,21µM*,-1%,·,15
Cn1nc(C(F)(F)F)c2cc(C(=O)Nc3ccc(C(F)(F)F)cc3)sc21,-6%,?,21µM*,-7%,-3%,?
CC(Nc1ccc2ccccc2c1)C(=O)N/N=C/c1ccncc1 (configuration not stated),4%,-1%,16%,17%,2%,2
O=C(C1CCCCC1)N1C[C@H](O)[C@@H](n2cc(-c3ccc(F)cc3)nn2)C[C@@H]1c1ccccc1,-1%,?,?,-11%,·,-24
O=C1c2ccccc2N2C(=O)c3ccccc3C2N1O (configuration not stated),7%,-9%,-19%,8%,5%,-15
CCOC(=O)[C@]12CCC=C1N(Cc1ccc(Cl)cc1Cl)C(=O)[C@H](CC(=O)N1CCN(C(=O)c3ccco3)CC1)C2,·,16µM*,16µM*,·,·,?
CCOC(=O)N1C(C)CN(/[N+]([O-])=N/Oc2ccc([N+](=O)[O-])cc2[N+](=O)[O-])CC1C (configuration not stated),-14%,·,·,-21%,1%,·
O=S(=O)(c1ccccc1)N1CCN(c2ncnc3sc(-c4ccccc4)cc23)CC1,-7%,21µM*,12µM*,-6%,-2%,-21
COc1ccc(NC(=S)Nc2ccccn2)cc1,15%,?,?,-15%,3%,-13

# Source: PubChem BioAssay (National Center for Advancing Translational Sciences (NCATS))
